29 compounds from PubChem BioAssay AID620 (Sanford-Burnham Center for Chemical Genomics, 2007) can be followed below.

Structures are written as SMILES. Screen size: about 87,000 compounds; about 360 (0.41%) were called active. This is one part of a sample in which actives are shown more often than they occur. Unmarked numbers belong to inactive results. No stated cut-off is given here; in the data, active means cytotoxicity above about 50%; inactive means the rest.

The nature of the test: cytotoxicity in HT1080 fibrosarcoma cells, cell-based, fluorescence readout (AID 620).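 Further: cells exposed to compound overnight then 4 h with Alamar Blue; 0% = vehicle DMSO and 100% = killing control.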 The conditions noted are these: HT1080 viability, at 10 µM, hits give high values.
Turning to `COc1cc(C)c(C(C)C)cc1S(=O)(=O)n1cnc(C)c1`, the cytotoxicity was 61.2% (active).

For `COCCOC(=O)c1[nH]c2c(c1C)C(=O)CC(c1cc(OC)ccc1OC)C2` (centres undefined), the cytotoxicity was -3.5%.

In the case of `Cc1ccc(C)c(CN2C(=O)C3(OCCCO3)c3ccccc32)c1`, the cytotoxicity is -5.2%.

With `O=C1CC(c2cccs2)c2cc3c(cc2N1)OCO3` (centres undefined), the cytotoxicity is 13.7%.

For the compound `CC1(C)OC(=O)N(c2ccccc2)C12C=Cc1cc(Br)ccc1O2` (centres undefined), the cytotoxicity was -10.5%.

Take `COc1cc(CC(=O)Oc2ccc3c(c2)OCO3)cc(OC)c1OC`: the cytotoxicity was 2.2%.

Consider `CCCCOc1ccccc1C1CC(=O)NC2=C1C(=O)CCC2` (centres undefined), for which the cytotoxicity is 56% (active).

As for `Cc1cc(C)n(/N=C\c2c(O)ccc3ccccc23)c(=O)c1C(N)=O`, the cytotoxicity is 0%.

As to `CC(/C=N/NC(=O)c1n[nH]c2c1CCC2)=C\c1ccccc1`, the cytotoxicity is 71.7% (active).

Consider `Cc1ccc(C(=O)c2nocc2C(=O)c2cccs2)cc1`, for which the cytotoxicity was -9.5%.

Turning to `Cc1cc(=O)oc2cc(OCC3CC(c4ccccc4Cl)=NO3)ccc12` (centres undefined), the cytotoxicity was 63.5% (active).

In the case of `COc1cc(C2C3=C(Nc4ncnn42)c2ccccc2CC3)cc(OC)c1OC` (centres undefined), the cytotoxicity was 63.8% (active).

On to `Cc1ccccc1-n1c(SCC(=O)N2CCOCC2)nc(O)cc1=O`, for which the cytotoxicity is 3.4%.

In the case of `Cc1cc(N2CCCC2)nc(-c2ccccc2O)n1`, the cytotoxicity was 1.6%.

Regarding `CC(CN1CCOCC1)C(=O)c1ccccc1` (centres undefined), the cytotoxicity was -9.8%.

In the case of `O=C1CC(c2ccc3c(c2)OCO3)c2cc3c(cc2N1)OCCO3` (centres undefined), the cytotoxicity is 8.1%.

Consider `Cn1cc(Cl)c(C(=O)N/N=C/c2ccc(OS(=O)(=O)c3ccccc3)cc2)n1`, for which the cytotoxicity was 6.3%.

On to `CC1=CC(C)(C)Nc2ccc(OC(=O)CN3C(=O)C4CCCCC4C3=O)cc21` (centres undefined), for which the cytotoxicity was -1%.

As to `Cc1ccc(S(=O)(=O)N2CCN(C(=O)CN3CCOCC3)C2c2ccccc2)cc1` (centres undefined), the cytotoxicity was 1.5%.

Take `Cc1ccc2c(C)c(C(=O)Nc3nnc(C)s3)oc2c1`: the cytotoxicity was 1.1%.

As to `CC(C)Sc1nc(-c2ccccc2)cc(=O)[nH]1`, the cytotoxicity was 16.9%.

With `CCOC(=O)C(C)Oc1cccc2c(=O)n(CC(=O)N3CCc4ccccc43)ccc12` (centres undefined), the cytotoxicity is 4.2%.

`CCCCCCC(C)n1[nH]c(=O)c2c(C)cc(=O)[nH]c21` (centres undefined): the cytotoxicity was -5%.

As for `Cc1nn(C)cc1C1C2=C(CC(C)(C)CC2=O)OC2=C1C(=O)CC(C)(C)C2`, the cytotoxicity was 14.2%.

Consider `O=C(c1ccc(Cl)c(S(=O)(=O)NCc2ccco2)c1)N1CCN(c2ccccc2F)CC1`, for which the cytotoxicity is 5.8%.

Regarding `O=C(CN1CCc2ccccc2C1)Nc1ccc(Br)cc1`, the cytotoxicity is -3.2%.

As to `CSc1nc(C)c2cc(C)oc2n1`, the cytotoxicity is 10.3%.

Consider `COc1ccc(S(=O)(=O)Nc2ccc(N(C)C(C)=O)cc2)cc1`, for which the cytotoxicity was 4.3%.

Take `Cc1nnc2sc(-c3cc4ccccc4o3)nn12`: the cytotoxicity was 0.8%.
